The values below come from ChEMBL document CHEMBL1961873, “Compounds: GSK PKIS; Assays: Nanosyn kinase panel” (2012).

Experiment [1] concerns the target T1, Mitogen-activated protein kinase 12 (Homo sapiens) (UniProt P53778).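 Note: values are averaged p38gamma kinase inhibition readings, compounds tested at 1 µM.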
T1 sequence (whole entry): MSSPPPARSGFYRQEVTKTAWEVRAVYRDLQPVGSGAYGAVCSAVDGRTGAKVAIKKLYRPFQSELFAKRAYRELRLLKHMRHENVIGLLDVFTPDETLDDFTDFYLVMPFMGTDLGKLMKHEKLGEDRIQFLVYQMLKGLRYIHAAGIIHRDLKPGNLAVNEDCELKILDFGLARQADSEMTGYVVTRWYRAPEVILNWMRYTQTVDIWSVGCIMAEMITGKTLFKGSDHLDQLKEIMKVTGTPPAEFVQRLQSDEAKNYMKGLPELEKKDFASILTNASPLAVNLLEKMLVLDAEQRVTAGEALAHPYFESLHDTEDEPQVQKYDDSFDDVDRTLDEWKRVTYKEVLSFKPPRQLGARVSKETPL
Particulars: at 1 µM.

Experiment [2] has as its target SRSF protein kinase 1 (Homo sapiens) (UniProt Q96SB4). The note with it: at 0.1 µM.
For experiment [3] the target is unchanged. The note with it: at 1 µM.
Experiment [4] addresses Phosphatidylinositol 4,5-bisphosphate 3-kinase catalytic subunit alpha isoform (Homo sapiens) (UniProt P42336). Particulars: at 0.1 µM.
Experiment [5] shares this target. The note with it: at 1 µM.
Experiment [6] concerns the target T2, Phosphatidylinositol 4,5-bisphosphate 3-kinase catalytic subunit delta isoform (Homo sapiens) (UniProt O00329).
T2 sequence (whole entry): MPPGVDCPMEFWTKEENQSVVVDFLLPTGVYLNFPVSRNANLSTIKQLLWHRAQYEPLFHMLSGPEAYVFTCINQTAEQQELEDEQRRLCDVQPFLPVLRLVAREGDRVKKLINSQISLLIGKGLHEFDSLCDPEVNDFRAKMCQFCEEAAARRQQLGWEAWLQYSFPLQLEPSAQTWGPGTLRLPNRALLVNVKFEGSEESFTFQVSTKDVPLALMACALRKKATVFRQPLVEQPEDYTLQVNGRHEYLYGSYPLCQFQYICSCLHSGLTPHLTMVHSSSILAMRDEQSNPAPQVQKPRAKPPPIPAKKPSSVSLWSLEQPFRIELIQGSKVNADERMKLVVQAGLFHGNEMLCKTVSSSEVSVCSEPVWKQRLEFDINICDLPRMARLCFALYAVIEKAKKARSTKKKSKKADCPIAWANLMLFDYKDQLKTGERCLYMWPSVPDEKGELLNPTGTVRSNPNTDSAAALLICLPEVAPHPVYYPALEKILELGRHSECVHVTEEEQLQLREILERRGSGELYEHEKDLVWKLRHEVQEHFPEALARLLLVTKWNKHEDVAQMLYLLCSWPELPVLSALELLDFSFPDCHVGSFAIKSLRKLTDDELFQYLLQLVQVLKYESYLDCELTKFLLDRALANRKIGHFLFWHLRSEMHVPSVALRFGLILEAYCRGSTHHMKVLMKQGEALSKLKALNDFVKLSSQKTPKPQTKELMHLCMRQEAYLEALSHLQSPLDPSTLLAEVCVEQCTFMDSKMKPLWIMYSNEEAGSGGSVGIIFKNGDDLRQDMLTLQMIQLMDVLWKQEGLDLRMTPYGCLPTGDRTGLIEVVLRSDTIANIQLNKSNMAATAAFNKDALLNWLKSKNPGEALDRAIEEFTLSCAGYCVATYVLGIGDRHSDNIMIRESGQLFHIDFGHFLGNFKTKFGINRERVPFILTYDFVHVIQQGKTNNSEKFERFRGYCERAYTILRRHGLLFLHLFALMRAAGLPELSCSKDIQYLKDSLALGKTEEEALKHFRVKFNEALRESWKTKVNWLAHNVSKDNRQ
Particulars: at 0.1 µM.

Experiment [7] addresses T2, Phosphatidylinositol 4,5-bisphosphate 3-kinase catalytic subunit delta isoform (Homo sapiens). Particulars: at 1 µM.
Experiment [8] deals with Phosphatidylinositol 4-kinase beta (Homo sapiens) (UniProt Q9UBF8). The note with it: at 0.1 µM.
Experiment [9] shares this target. The note with it: at 1 µM.
Experiment [10] deals with Sphingosine kinase 1 (Homo sapiens) (UniProt Q9NYA1). The note with it: at 0.1 µM.
Experiment [11] has the same target. Particulars: at 1 µM.
Experiment [12] has as its target T3, Sphingosine kinase 2 (Homo sapiens) (UniProt Q9NRA0).
T3 sequence (whole entry): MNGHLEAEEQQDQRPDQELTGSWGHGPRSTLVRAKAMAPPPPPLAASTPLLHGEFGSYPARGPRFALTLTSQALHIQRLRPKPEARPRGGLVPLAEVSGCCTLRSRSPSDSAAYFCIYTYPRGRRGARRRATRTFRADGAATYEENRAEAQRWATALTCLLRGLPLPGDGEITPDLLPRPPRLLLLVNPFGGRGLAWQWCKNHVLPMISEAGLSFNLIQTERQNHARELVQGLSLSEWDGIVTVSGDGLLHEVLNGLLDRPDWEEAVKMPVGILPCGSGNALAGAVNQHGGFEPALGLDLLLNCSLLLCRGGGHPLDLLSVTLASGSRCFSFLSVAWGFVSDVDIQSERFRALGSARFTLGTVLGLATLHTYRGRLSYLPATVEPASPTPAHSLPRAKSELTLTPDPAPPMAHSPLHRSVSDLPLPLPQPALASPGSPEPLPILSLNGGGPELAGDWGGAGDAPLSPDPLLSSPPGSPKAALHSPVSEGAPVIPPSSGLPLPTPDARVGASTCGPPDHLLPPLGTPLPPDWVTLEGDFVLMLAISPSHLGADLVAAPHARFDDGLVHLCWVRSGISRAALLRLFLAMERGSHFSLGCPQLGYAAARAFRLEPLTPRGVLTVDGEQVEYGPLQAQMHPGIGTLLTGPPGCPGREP
Particulars: at 0.1 µM.

In experiment [13] the target is T3, Sphingosine kinase 2 (Homo sapiens). Particulars: at 1 µM.
The target of experiment [14] is Casein kinase II subunit alpha (Homo sapiens) (UniProt P68400). The note with it: at 0.1 µM.
For experiment [15] the target is unchanged. Particulars: at 1 µM.
In experiment [16] the target is T4, Inhibitor of nuclear factor kappa-B kinase subunit alpha (Homo sapiens) (UniProt O15111).
T4 sequence (whole entry): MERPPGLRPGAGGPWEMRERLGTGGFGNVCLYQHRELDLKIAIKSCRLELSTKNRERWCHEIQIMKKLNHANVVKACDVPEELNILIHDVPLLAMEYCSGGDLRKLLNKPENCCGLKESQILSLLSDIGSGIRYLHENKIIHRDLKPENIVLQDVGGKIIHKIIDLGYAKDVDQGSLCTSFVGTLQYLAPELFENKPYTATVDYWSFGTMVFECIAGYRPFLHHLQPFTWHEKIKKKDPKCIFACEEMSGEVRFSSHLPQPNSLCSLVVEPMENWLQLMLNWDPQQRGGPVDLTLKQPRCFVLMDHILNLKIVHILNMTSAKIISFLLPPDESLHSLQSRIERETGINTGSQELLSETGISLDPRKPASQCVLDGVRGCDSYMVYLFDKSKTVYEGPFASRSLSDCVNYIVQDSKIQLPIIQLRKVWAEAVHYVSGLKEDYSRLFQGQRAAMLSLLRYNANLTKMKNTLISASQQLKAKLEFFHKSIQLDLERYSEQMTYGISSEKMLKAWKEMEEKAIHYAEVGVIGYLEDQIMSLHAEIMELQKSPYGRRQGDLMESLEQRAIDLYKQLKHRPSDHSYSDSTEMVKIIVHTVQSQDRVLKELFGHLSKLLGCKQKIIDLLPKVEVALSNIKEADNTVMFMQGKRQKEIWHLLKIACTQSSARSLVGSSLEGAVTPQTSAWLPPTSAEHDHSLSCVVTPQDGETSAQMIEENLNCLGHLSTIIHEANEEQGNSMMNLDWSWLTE
The note with it: at 0.1 µM.

Experiment [17] addresses T4, Inhibitor of nuclear factor kappa-B kinase subunit alpha (Homo sapiens). The note with it: at 1 µM.
Experiment [18] has as its target T5, Inhibitor of nuclear factor kappa-B kinase subunit beta (Homo sapiens) (UniProt O14920).
T5 sequence (whole entry): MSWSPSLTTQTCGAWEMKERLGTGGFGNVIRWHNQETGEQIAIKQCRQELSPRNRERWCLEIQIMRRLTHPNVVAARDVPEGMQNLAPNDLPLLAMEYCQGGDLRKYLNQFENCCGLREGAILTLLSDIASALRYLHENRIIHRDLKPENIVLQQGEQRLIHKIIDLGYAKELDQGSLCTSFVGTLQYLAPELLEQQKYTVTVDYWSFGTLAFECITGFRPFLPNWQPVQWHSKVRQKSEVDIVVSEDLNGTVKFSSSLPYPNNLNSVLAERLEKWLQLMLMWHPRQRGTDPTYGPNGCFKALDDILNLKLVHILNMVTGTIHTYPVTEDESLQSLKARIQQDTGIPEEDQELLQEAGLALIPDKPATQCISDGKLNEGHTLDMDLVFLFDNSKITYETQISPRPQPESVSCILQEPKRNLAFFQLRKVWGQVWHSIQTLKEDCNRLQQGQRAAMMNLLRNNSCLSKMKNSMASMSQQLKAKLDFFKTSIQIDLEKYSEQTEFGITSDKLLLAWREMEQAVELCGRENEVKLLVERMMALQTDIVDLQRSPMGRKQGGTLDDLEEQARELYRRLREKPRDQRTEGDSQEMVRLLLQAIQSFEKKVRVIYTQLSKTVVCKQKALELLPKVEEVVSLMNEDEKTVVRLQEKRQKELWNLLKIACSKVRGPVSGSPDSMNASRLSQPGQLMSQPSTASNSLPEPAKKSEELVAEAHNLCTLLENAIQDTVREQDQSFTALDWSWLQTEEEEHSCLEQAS
The note with it: at 0.1 µM.

Experiment [19] concerns the target T5, Inhibitor of nuclear factor kappa-B kinase subunit beta (Homo sapiens). The note with it: at 1 µM.
Experiment [20] concerns the target T6, Inhibitor of nuclear factor kappa-B kinase subunit epsilon (Homo sapiens) (UniProt Q14164).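 Note: mean inhibition of IKKε reported, from the GSK PKIS dataset.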
T6 sequence (whole entry): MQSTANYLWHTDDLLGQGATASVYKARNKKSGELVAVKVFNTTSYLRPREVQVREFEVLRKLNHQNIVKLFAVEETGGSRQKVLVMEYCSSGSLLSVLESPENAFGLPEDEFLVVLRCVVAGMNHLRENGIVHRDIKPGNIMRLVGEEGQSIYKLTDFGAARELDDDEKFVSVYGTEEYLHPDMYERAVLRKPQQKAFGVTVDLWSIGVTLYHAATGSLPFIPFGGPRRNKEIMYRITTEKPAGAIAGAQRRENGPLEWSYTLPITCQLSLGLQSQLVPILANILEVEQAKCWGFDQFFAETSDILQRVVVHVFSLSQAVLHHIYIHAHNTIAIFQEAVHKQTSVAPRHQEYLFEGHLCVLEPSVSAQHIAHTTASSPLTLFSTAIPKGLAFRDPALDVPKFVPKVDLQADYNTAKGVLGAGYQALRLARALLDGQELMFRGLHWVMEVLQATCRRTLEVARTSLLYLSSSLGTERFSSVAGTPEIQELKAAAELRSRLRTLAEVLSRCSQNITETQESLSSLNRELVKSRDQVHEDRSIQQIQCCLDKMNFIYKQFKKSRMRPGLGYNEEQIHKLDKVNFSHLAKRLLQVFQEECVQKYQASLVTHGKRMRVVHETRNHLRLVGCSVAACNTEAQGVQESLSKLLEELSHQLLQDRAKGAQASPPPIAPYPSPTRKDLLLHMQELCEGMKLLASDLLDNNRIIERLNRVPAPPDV
Particulars: at 0.1 µM.

Chain of Sphingosine kinase 1 (Homo sapiens) (Q9NYA1 whole entry): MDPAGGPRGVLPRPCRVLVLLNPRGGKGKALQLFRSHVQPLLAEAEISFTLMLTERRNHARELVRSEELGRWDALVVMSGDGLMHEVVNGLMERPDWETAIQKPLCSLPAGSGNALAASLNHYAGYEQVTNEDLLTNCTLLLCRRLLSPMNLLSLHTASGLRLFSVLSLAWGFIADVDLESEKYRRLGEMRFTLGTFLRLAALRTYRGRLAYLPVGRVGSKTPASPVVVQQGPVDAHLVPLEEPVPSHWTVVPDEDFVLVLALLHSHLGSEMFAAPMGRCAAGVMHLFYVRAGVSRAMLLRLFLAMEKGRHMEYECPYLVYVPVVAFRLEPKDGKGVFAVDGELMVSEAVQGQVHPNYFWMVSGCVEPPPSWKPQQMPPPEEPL
Chain of SRSF protein kinase 1 (Homo sapiens) (Q96SB4 whole entry): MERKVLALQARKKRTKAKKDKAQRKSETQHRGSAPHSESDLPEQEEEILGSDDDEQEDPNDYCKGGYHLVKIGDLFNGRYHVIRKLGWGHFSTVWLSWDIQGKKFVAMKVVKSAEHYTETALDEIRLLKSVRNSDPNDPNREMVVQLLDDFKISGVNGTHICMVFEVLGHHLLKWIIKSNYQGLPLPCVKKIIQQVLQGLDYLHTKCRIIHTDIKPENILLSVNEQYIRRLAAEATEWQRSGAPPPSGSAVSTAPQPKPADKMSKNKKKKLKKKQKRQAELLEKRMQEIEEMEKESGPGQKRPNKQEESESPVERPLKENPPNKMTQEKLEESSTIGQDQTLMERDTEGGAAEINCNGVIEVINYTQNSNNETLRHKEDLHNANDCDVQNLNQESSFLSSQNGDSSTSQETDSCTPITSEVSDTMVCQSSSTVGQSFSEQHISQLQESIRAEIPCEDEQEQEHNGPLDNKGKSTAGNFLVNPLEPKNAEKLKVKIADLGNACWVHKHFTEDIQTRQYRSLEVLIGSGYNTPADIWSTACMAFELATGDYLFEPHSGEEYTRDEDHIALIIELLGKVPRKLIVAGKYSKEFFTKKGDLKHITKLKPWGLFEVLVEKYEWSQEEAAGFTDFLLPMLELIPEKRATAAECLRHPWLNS
Chain of Casein kinase II subunit alpha (Homo sapiens) (P68400 whole entry, looked up): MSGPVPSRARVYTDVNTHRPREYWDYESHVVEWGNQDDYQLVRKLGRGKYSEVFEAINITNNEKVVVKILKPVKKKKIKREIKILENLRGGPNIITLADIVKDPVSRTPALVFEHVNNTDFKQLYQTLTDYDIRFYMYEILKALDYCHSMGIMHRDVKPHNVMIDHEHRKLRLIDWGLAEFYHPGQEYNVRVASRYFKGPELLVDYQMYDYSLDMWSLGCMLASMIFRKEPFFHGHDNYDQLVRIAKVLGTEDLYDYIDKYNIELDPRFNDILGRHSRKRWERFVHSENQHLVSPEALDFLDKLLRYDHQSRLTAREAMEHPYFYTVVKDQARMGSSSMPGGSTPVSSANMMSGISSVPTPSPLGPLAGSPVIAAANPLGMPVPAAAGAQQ
Chain of Phosphatidylinositol 4,5-bisphosphate 3-kinase catalytic subunit alpha isoform (Homo sapiens) (P42336 whole entry, canonical isoform): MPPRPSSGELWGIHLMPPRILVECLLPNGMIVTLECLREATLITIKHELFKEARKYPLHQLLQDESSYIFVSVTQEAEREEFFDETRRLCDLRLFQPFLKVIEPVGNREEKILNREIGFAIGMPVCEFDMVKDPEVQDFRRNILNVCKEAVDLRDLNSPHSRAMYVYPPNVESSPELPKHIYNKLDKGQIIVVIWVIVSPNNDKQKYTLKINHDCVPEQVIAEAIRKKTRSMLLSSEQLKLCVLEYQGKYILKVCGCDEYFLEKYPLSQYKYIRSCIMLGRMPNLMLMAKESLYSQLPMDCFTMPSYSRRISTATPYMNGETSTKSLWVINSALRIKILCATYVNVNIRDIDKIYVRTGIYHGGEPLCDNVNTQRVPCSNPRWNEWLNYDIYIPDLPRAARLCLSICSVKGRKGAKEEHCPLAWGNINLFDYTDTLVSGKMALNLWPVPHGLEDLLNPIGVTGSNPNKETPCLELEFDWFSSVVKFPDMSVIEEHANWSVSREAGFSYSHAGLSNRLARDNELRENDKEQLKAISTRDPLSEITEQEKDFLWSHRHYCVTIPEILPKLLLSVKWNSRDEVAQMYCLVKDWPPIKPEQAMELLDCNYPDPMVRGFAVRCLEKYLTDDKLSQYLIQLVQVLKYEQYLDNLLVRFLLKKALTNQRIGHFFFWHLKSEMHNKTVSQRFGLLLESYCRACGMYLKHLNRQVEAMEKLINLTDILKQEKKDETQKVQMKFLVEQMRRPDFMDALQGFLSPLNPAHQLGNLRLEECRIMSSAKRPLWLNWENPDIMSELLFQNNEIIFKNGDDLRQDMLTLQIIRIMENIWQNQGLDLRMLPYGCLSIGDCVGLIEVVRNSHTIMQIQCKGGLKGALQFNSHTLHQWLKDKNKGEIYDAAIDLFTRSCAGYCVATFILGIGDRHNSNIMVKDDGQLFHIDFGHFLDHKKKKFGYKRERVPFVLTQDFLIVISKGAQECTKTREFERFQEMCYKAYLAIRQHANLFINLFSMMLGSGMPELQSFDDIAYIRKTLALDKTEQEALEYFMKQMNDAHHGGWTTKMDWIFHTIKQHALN
Chain of Phosphatidylinositol 4-kinase beta (Homo sapiens) (Q9UBF8 2-816 limits assumed): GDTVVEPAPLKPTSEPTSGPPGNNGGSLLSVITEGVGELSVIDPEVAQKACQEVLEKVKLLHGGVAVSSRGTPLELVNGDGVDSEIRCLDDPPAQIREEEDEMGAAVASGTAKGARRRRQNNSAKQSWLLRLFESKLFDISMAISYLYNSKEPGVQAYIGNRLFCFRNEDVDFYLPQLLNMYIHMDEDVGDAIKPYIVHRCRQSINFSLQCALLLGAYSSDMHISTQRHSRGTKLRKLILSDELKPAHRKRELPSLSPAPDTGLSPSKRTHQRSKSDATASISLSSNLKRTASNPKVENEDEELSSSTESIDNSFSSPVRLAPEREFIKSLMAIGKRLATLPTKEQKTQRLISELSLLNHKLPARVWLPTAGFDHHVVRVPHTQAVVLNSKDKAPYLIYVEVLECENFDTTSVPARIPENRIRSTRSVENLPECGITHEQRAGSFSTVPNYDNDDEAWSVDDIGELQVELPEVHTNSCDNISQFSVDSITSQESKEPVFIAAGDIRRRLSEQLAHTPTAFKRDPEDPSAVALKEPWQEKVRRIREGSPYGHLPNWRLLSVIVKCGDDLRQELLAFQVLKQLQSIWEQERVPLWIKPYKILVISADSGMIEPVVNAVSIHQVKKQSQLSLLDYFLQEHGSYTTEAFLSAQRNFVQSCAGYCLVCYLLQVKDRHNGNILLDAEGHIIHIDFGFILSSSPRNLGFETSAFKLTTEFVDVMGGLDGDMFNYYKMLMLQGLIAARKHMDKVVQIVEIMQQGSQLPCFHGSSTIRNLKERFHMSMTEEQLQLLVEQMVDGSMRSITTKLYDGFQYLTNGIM

Take `O=C(NCC1CC1)c1ccc(-c2cccc(C(=O)NC3CC3)c2)cc1`: the inhibition in experiment [1] was 1.8%; in experiment [2], -1.5%; in [3], -3.41%; in experiment [4], 1.61%; in experiment [5], 1.53%; in experiment [6], 1.94%. The inhibition is 2.38% in experiment [7]; -4.62% in experiment [8]; -1.95% in [9]; 0.53% in [10]; -3.07% in experiment [11]; 0.02% in [12]. The inhibition in experiment [13] was 1.28%; in experiment [14] it was 0.31%; in [15], -2.23%; in experiment [16], 4.96%; in experiment [17] it was 0.42%; in [18], 1.17%. Moreover, the inhibition in experiment [19] came out at 0.13%; in [20] it was 3.8%.
For the compound `N#Cc1ccc(Oc2nccc(-c3c(-c4ccc(F)cc4)ncn3C3CCNCC3)n2)cc1`, the inhibition in experiment [2] is -3.52%; in experiment [3] it was -3.38%; in experiment [4], 5.16%; in experiment [5], 19.6%; in experiment [6] it was 2.8%; in [7], 17.6%. The inhibition in experiment [8] was 1.26%; in experiment [9], 1.85%; in experiment [10], 0.59%; in experiment [11], 0.37%; in [12], -1.27%; in experiment [13], -0.57%. Also, the inhibition in [15] came out at 4.89%; in experiment [16] it was 11.3%; in [17] it was 4.73%; in experiment [18], 8.59%; in experiment [19], 5.99%; in experiment [20] it was 9.95%.
Consider `NC(=O)Cc1ccccc1Oc1nccc(-c2c(-c3ccc(F)cc3)ncn2C2CCNCC2)n1`, for which the inhibition was -2.64% in [2]; -4.17% in [3]; 1.29% in [4]; 3.49% in [5]; 2.67% in [6]; 2.58% in [7]. Moreover, the inhibition in experiment [8] was -0.45%; in experiment [9], 3.25%; in [10], -2.17%; in experiment [11], -2.09%; in [12] it was 0.16%; in [13] it was 0.42%. The inhibition was 1.72% in experiment [14]; 2.63% in [15]; 8.64% in experiment [16]; 0.14% in [17]; 4.37% in experiment [18]; 3.54% in experiment [19]. The inhibition in experiment [20] was determined as 2.28%.

As a reminder, the inhibition is the relative decrease from the control value, in per cent.
